Data taken from PubChem BioAssay AID652104 (National Center for Advancing Translational Sciences (NCATS), 2013).
Among all 410,000 compounds or so, about 7,200 (1.8%) were called active. About 7% were inconclusive and are not listed. For the sample, actives were picked, then their nearest neighbours and some compounds at random. Values without a mark were called inactive. The call rests on the fitted dose curve; in most records, active means well fitted activation curve with a large enough effect; inconclusive means small, poorly fitted or top-dose-only effect, or another doubt; inactive means no such curve, though single readings can be large or run the other way.

experiment: qHTS of TDP-43 Inhibitors; details: TDP-43 expressing yeast growth rescue, BacTiter-Glo, 24 h; series mostly up to 46.1 µM; growth rescue (activation): at the top concentration; further: nearly all actives have a fitted effect of over 50% in size; on growth rescue (activation): % of control where 0% means no effect
In short: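 Yeast cells expressing TDP-43 under galactose induction are exposed to compounds for 24 hr at 30 deg C. BacTiter-Glo luminescence measures growth, so protective compounds score as activators.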
Potency means the concentration at half of the fitted maximal effect.

Row | SMILES | growth rescue (activation) | Potency
1 | Cc1ccc(NC(=O)COc2ccc(-n3ccnc3)cc2)cc1Cl | -4.75% | –
2 | Cc1nnc(NC(=O)CSc2nc3c([nH]c4ccccc43)c(=O)n2-c2cccc(Cl)c2)s1 | 27.2% | –
3 | Cc1cccc(Cn2c(=O)n(CCC(=O)NCCc3ccc(Cl)cc3)c(=O)c3sccc32)c1 | -5.44% | –
4 | CCCC(=O)Nc1ccc2oc(-c3ccc(O)c(Br)c3)nc2c1 | 18% | –
5 | Cn1nnnc1SCCCNCc1ccc(Cl)cc1 | 7.89% [at 9.22 µM] | –
6 | Cc1ccc(Nc2nc3ccccc3nc2-n2nc(C)cc2C)c(Cl)c1 | 27.7% | –
7 | CCc1ccccc1N(C)C(=O)C1CCCN(c2ncnc3onc(-c4ccc(F)cc4)c23)C1 (stereo not given) | 13.9% | –
8 | COc1ccccc1NC(=O)c1oc2ccccc2c1NC(=O)COc1ccccc1OC | 13.7% | –
9 | CNC(=O)c1ccsc1NC(=O)c1ccc(S(=O)(=O)N2CCc3ccccc32)cc1 | 26.1% | –
10 | CC(C)(C)N(Cc1ccccc1)C(=O)c1ccncc1 | 6.52% | –
11 | O=C(NCCc1ccc(Cl)cc1)c1ccc2nc(CCc3ccccc3)oc2c1 | 11.6% | –
12 | CCc1cnc2c(c1SCC(=O)c1ccccc1)c(=O)n(C)c(=O)n2C | 16.8% | –
13 | CC(C)CNc1ncnc2c1nnn2C | 12.5% | –
14 | Cc1cccc(Nc2nc(-c3ccccc3)cs2)n1 | – | 14.1 µM (active)
15 | CCCCc1ccc(NC(=O)NCc2cccnc2)cc1 | 6.28% | –
16 | O=C1OCC2=C1C(c1ccc(Cl)cc1)c1cc3c(cc1O2)OCO3 (stereo not given) | -12.4% | –
17 | Cc1ccc(-c2nn3c(=O)cc(CN4CCN(S(=O)(=O)c5ccc(Cl)cc5)CC4)nc3s2)cc1 | 9.9% | –
18 | COc1cccc(C2=CC(=O)C[C@H](c3ccc(OC)c(OC)c3)C2)c1 | – | 15.8 µM (active)
19 | CCN(CC)c1ccc(NS(=O)(=O)c2cc(-c3cc(C)no3)ccc2C)c(C)c1 | -14.9% | –
20 | Cc1ccc(CCNC(=O)c2ccc3c(c2)nc2n3CCC(C)C2)cc1 (stereo not given) | 13.3% | –
21 | COc1ccc(Nc2cc(Cl)ccc2C(=O)O)cn1 | – | 10 µM (active)
22 | Cc1ccc(NC(=O)COc2coc(CN3CCc4ccccc4C3)cc2=O)cc1Cl | -7.54% | –
23 | COc1ccc(CNC(=O)CSc2n[nH]c(-c3ccc(F)cc3)n2)cc1 | 3.73% | –
24 | Cc1ccsc1CN(C(=O)c1oc2ccc(Br)cc2c1C)C1CCS(=O)(=O)C1 (stereo not given) | 32.2% | –

Row | SMILES | growth rescue (activation) | Potency
25 | CC1(C(=O)NS(=O)(=O)c2ccc3ccccc3c2)CCN1C(=O)C1(c2ccc(Cl)cc2)CCC1 (stereo not given) | -8.26% | –
26 | Cc1oc(-c2ccccc2)nc1Cn1c(SCc2cccc(C(F)(F)F)c2)nc2cccnc21 | – | 20 µM (active)
27 | O=C(NCCCc1ccccc1)c1ccc2c(c1)sc1nc(-c3ccc(F)cc3)cn12 | 1.87% | –
28 | CCc1noc(C)c1C(=O)N1CCCSC1=Nc1ccccc1OC | 13.6% | –
29 | Nc1cccc(-c2cc(-c3ccccc3)nc(-c3cccc(N)c3)n2)c1 | – | 14.1 µM (active)
30 | CC(C)Cn1c(-c2ccc(S(=O)(=O)N3CCOCC3)cc2)csc1=Nc1cc(Cl)ccc1Cl | 11.8% | –
31 | CCCCn1c(=S)[nH]c2ccccc2c1=O | – | 14.1 µM (active)
32 | C=CCNc1nc(Nc2ccc(Cl)cc2)nc(OC)n1 | – | 35.5 µM (active)
33 | O=C(NC1CCN(Cc2ccccc2)CC1)c1ccc(Cn2c(=O)c3ccccc3n(Cc3cccc(F)c3)c2=O)cc1 | 22.9% | –
34 | Cn1nc(-c2ccccc2)c(-c2ccccc2)c(C(=O)Nc2ccc(S(N)(=O)=O)cc2)c1=O | 7.79% | –
35 | CCOC(=O)c1cc(-c2ccccc2)n(-c2cccc(C(=O)Nc3cc(OC)cc(OC)c3)c2)c1C | 13.5% | –
36 | O=C(N/N=C\C1CC=CCC1)c1ccc(Br)o1 (stereo not given) | 11.6% | –
37 | Cc1ccc(CSc2nc3cccnc3n2Cc2ccc(C(=O)NC3CC3)cc2)cc1 | 6.89% | –
38 | Cc1ccc2nc(-c3ccc(O)cc3)c(Nc3ccc4c(c3)OCO4)n2c1 | 21.7% | –
39 | COc1ccccc1CCC(=O)NNC(=O)c1ccncc1 | -23.5% | –
40 | COc1ccc(N2CCN(S(=O)(=O)CCNC(=O)C34CC5CC(CC(C5)C3)C4)CC2)cc1 | – | 20 µM (active)
41 | CC1Cc2cc(S(=O)(=O)CCC(=O)NCc3ccc(Cl)cc3)ccc2N1C(=O)C1CC1 (stereo not given) | 3.43% | –
42 | O=C(CSc1ccc(-c2ccccn2)nn1)Nc1ccccc1 | – | 28.2 µM (active)
43 | CC(C)(C)OC(=O)N1CCC(c2c(C(=O)N3CCN(c4cccc(Cl)c4)CC3)cnn2-c2cccc(Cl)c2)CC1 | 28.5% | –
44 | O=C(c1ccco1)N1CCN=C1SCc1cccc(Cl)c1 | 4.84% | –
45 | O=C(NC1(C(F)(F)F)NC(=O)N(Cc2cccnc2)C1=O)c1ccccc1Cl (stereo not given) | 5.43% | –
46 | Cn1cc(S(=O)(=O)Nc2ccc(Cl)cc2Cl)c(=O)n(C)c1=O | -9.05% | –
47 | Cc1cc(C)c2oc(C(=O)Nc3ccc(S(=O)(=O)N4CCCCCC4)cc3)cc(=O)c2c1 | 14.9% | –
48 | Cc1ccc(NC(=O)Cn2nnc3sc4c(c3c2=O)CCC(C)C4)cc1 (stereo not given) | 0% | –

Row | SMILES | growth rescue (activation) | Potency
49 | Cc1cccc(N2CCN(C(=O)CCn3c(=O)c4cccn4c4cccnc43)CC2C)c1 (stereo not given) | 0% | –
50 | CCOc1ccccc1NC(=O)Cn1c(=O)n(Cc2ccccc2)c(=O)c2c(C)c(C(=O)N(C)C)sc21 | 29.5% | –
51 | O=C(NNC1CC(=O)N(c2cccc(Cl)c2)C1=O)c1cccnc1 (stereo not given) | -2.69% | –
52 | Cc1cc(Br)cn2c(Cc3cccc(F)c3)c(-c3cccc(Br)c3)nc12 | 0% | –
53 | O=C(C1CCN(c2nnc(-n3cccc3)s2)CC1)N1CCc2ccccc2C1 | – | 35.5 µM (active)
54 | COc1cccc(N2C(=O)CC(N3CCN(S(=O)(=O)c4ccccc4)CC3)C2=O)c1 (stereo not given) | 7.1% | –
55 | NS(=O)(=O)c1ccc(CCNC(=O)CCCCCn2c(=O)[nH]c3ccccc3c2=O)cc1 | 10.1% | –
56 | COC(=O)c1cc(NC(=O)c2sc3ccccc3c2Cl)cc(C(=O)OC)c1 | 11.6% | –
57 | COc1ccc(SCc2cc(=O)c3ccc(C)c(C)c3[nH]2)cc1 | 16% | –
58 | COc1ccc(NC(=O)Cn2c(=O)cc(C)c3c(C)nn(-c4cccc(Cl)c4C)c32)cc1OC | 15.4% | –
59 | COc1cc(OC)c(NC(=O)Cc2ccc(-n3c(C)nc4cccnc43)cc2)cc1Cl | -10.8% | –
60 | COc1ccc(-n2c(C)csc2=S)cc1 | 14.9% | –
61 | CCN(CCCNC(=O)c1c(C)oc2ncn(CC(C)C)c(=O)c12)Cc1ccccc1 | 13.1% | –
62 | Cc1ccccc1CNC(=O)CCCn1nc(C)c2sc3ccccc3c2c1=O | 2.7% | –
63 | CC1(C(=O)NCc2ccco2)Cc2c(-c3ccc4c(c3)OCO4)ccnc2O1 (stereo not given) | 23.5% | –
64 | CC(=O)Oc1ccc(N(C(C)=O)S(=O)(=O)c2ccc3ccccc3c2)cc1Br | – | 12.6 µM (active)
65 | CS(=O)(=O)c1ccc(-c2nnc(NC(=O)c3ccc4c(c3)OCCO4)o2)cc1 | 0% | –
66 | CCc1ccccc1NC(=O)c1cnn(-c2ccc(F)cc2)c1C1CCNCC1 | 23% | –
67 | COC(=O)c1c(NC(=O)C(C)Oc2ccc(Cl)c(C)c2)sc(C)c1C (stereo not given) | 16.4% | –
68 | Cc1ccc(NC(=O)C2CC(c3ccc(F)cc3)=NO2)cc1 (stereo not given) | -11.8% | –
69 | Cc1ccc(C(C)C)c(OCCSc2nc3ccccc3n2CC(=O)O)c1 | 19.9% | –
70 | COc1ccc(NC(=O)CSc2nccn2C2CCCC2)cc1OC | 8.04% | –
71 | COc1ccc(C2c3c(oc4ccccc4c3=O)C(=O)N2Cc2ccc3c(c2)OCO3)cc1 (stereo not given) | -8.02% | –
72 | Cc1ccc(-n2cnc3cc(C(=O)NCCC4=CCCCC4)ccc32)cc1Cl | 7.7% | –

Row | SMILES | growth rescue (activation) | Potency
73 | CCCCc1c(-c2ccc(Br)cc2)ncn1CCc1ccccc1OC | 43.7% | –
74 | COc1cccc(N2C(=O)CC(N3CCc4ccccc4C3)C2=O)c1 (stereo not given) | – | 17.8 µM (active)
75 | O=C(O)COCC(=O)NCc1csc2ccc(Cl)cc12 | -10.6% | –
76 | Cc1nc2ccccc2nc(=O)c1NNc1ccc([N+](=O)[O-])cc1 | 12.8% [at 9.22 µM] | –
77 | COc1ccc(C2=NN(C(=O)CSc3nc(=O)n4ccc(C)cc4n3)C(c3ccc(C)cc3)C2)cc1 (stereo not given) | 9.83% | –
78 | CCOc1cc(/C=N/Nc2cc(C)nc3ccc(C)cc23)ccc1O | – | 15.8 µM (active)
79 | CCCn1c2ccccc2c2cnn(CC(=O)N(CC)c3cc(C)ccc3C)c(=O)c21 | -19.8% | –
80 | Cc1ccccc1NC(=O)Cn1cc(C(=O)c2cccs2)c2ccccc21 | 11.7% | –
81 | COc1ccc2c(CNCCc3ccccc3C)c(C(=O)O)n(Cc3ccccc3C)c2c1 | 12.8% | –
82 | COC(=O)C1NN=C(C(=O)c2ccc(Br)cc2)C1c1cccc(Br)c1 (stereo not given) | – | 25.1 µM (active)
83 | CCc1ccc(C2CC(=O)c3c([nH]c(C(=O)OCc4ccc(C)cc4)c3C)C2)cc1 (stereo not given) | 13.6% | –
84 | CC(=O)Nc1cc(C(=O)NCc2ccc(F)cc2Cl)ccc1Sc1ccc(Cl)cc1 | – | 11.2 µM (active)
85 | Cc1ccc2cc(/C=N/NC(=O)[C@@H]3CCCN3)c(Cl)nc2c1 | – | 4.47 µM (active)
86 | COc1ccccc1-n1c(-c2ccc(C)cc2)cn2c3c(=O)n(C)c(=O)n(C)c3nc12 | 15.8% | –
87 | C=CCOc1ccc(/C=C2/C(=O)ON=C2C)cc1OCC | – | 12.6 µM (active)
88 | CCCCn1cc(S(=O)(=O)c2ccc(OCC)cc2)c(=O)c2cc(OC)c(OC)cc21 | 19.6% | –
89 | CC(=O)c1ccc(OC(=O)N2CCOCC2)cc1 | – | inactive
90 | N/C(=N\OC(=O)N1c2ccccc2Sc2ccccc21)c1ccc(Br)cc1 | 8.92% | –
91 | COc1cc(C(F)(F)F)c(C(=O)N(C)c2ccc(Cl)cc2)cn1 | -13.9% [at 1.82 µM] | –
92 | COc1ccc(CCN2C(=O)N(c3cccc(OC)c3)C(=O)C2CC(=O)Nc2ccccc2)cc1 (stereo not given) | -8.2% | –
93 | Cc1ccc(NC(=O)CSc2nc3c(c(=O)[nH]2)CN(Cc2ccc4c(c2)OCO4)CC3)cc1C | -5.01% | –
94 | CCC(=O)N1CCc2cc(Br)cc(S(=O)(=O)CCC(=O)NCCc3ccc(OC)c(OC)c3)c21 | -3.94% | –
95 | C[n+]1ccc(/C=C/c2c[nH]c3ccccc23)cc1 | -10.3% | –
